Each structure is given as a SMILES string. Results filed as inconclusive are left out. A call without a number means that no potency is given here. Activity calls are given as the source filed them. Calls come from the whole dose curve; as a rule, active = well fitted cell-killing curve with a large enough effect; inconclusive = small, poorly fitted or top-dose-only effect; inactive = flat fitted curve, though single readings scatter. Positions of bridges follow the written chain, without caps; N, C: chain ends. Non-standard residues stand in square brackets, D forms with d. Residues, ends and D or L forms follow the SMILES beside them. ξ: configuration not given here. *: point of attachment. Octanoyl(6-Me) = CCC(C)CCCCC(=O)*; ξThr(3R) = C[C@@H](O)C(N)C(=O)O; dDab = NCC[C@@H](N)C(=O)O; Dab = NCC[C@H](N)C(=O)O; Nva = CCC[C@H](N)C(=O)O; Cbz = O=C(OCc1ccccc1)*
Potency is the fitted concentration of half-maximal effect.

A short description of the assay: qHTS of pediatric cancer cell lines to identify multiple opportunities for drug repurposing: Primary screen for BT-37 cells (AID 1347094). The following applies: BT-37 viability, CellTiter-Glo luminescence, 48 h; series mostly up to 57.3 µM. An excerpt:
Drug repurposing or repositioning has been offered as a strategy for drug development in oncology programs. This approach has special potential for childhood cancers and other rare or orphan diseases, where the expected return on new drug development has been a disincentive to pharmaceuticals. […] In this project we exploit the poly-pharmacology of drugs to discover new indications via phenotypic screening of a panel of 19 well-characterized cell lines derived from solid tumors seen in children and adolescents. The goal is to identify approved drugs with previously unrecognized anticancer properties that has the potential to reveal new mechanisms and biological processes involved in carcinogenesis or drug resistance. We employed a titration-based paradigm (quantitative high-throughput screening or qHTS), where all compounds were tested at multiple concentrations for their effect on cell viability. Concentration-response curves (CRCs) were derived directly from the primary screen, and both potency and efficacy values were used to identify compounds with robust bioactivity profiles. We screened the NIH Chemical Genomics Center (NCGC) Pharmaceutical Collection (NPC) and Mechanism Interrogation Plate (MIPE) small molecule collections of approved and investigational compounds against these cell lines; and measured metabolically active cells after 48 hours of compound treatment as a proxy for cell viability. […] Assay Submitter: Nathalia J. Martinez, National Center for Advancing Translational Sciences, National Institutes of Health, Rockville, MD, USA; email: natalia.martinez@nih.gov Shen, M et al. Quantitative high-throughput phenotypic screening of pediatric cancer cell lines identifies multiple opportunities for drug repurposing. Oncotarget 2017 Dec 19;9(4):4758-4772. PMID 29435139.
The cells were obtained from University of North Carolina (UNC), Pediatric Preclinical Testing Program (PPT), and Coriell Institute (CI). qHTS cell viability assay: Cells were assayed in growth media at a density of 500-1,000 cells/well. Five microliters of cells were dispensed into 1,536-well, white, solid-bottom, TC-treated plates (Greiner Bio One) using a multidrop dispenser and incubated at 37 degrees C, 5% CO2, under a humidified atmosphere for 5 hours. Twenty-three nanoliters of compounds and controls (neutral control DMSO or positive control bortezomib at final concentration of 2.3 µM) were subsequently transferred by Kalypsys pintool. For primary screens, the MIPE collection was tested at 11-point dilutions (final concentrations range from 0.78 nM to 46 µM) and the NPC collection at 8-point dilutions (final concentrations range from 0.59 nM to 46 µM). Compounds tested in follow-up screens were assayed at 11-point dilutions. Cells were incubated for 48 hours, followed by addition of 3 µL of CellTiter-Glo (Promega). After a 15 min incubation at room temperature, samples were analyzed for luminescence intensity using a ViewLux High-throughput CCD imager equipped with clear filters.
Background: qHTS replaces the single test concentration by a dilution series.
In the case of `CCC[C@@H](C=O)NC(=O)[C@H](CC(C)C)NC(=O)[C@H](CC(C)C)NC(=O)OCc1ccccc1` (Cbz-Leu-Leu-[Nva]-aldehyde), the Potency was 1.22 µM (active).

As to `NC(=O)c1ncn([C@@H]2O[C@H](CO)[C@@H](O)[C@@H]2O)c1N`, the Potency entry was “inactive”. In the case of `C=CC1=C(C(=O)O)N2C(=O)[C@@H](NC(=O)C(=NO)c3csc(N)n3)[C@H]2SC1`, the Potency result is “inactive”. Next, `C[C@H](NCc1ccc(OCc2cccc(F)c2)cc1)C(N)=O`: 19.3 µM (active). In the case of `CCOC(=O)C=C[C@H](C[C@@H]1CCNC1=O)NC(=O)[C@@H](CC(=O)[C@@H](NC(=O)c1cc(C)on1)C(C)C)Cc1ccc(F)cc1`, the Potency result is “inactive”. Regarding `CC(N[C@H]1CCCC[C@H]1NC(=O)c1ccc(Cl)cc1)c1cccc2ccccc12` (stereo not given in full), the Potency was 1.53 µM (active). Turning to `NC[C@H]1O[C@H](O[C@H]2[C@@H](O)[C@@H](O[C@H]3O[C@H](CO)[C@@H](O)[C@H](N)[C@@H]3O)[C@H](N)C[C@@H]2N)[C@H](N)C[C@H]1O`, the Potency result was “inactive”. For the compound `COc1cccc2c1C(=O)c1c(O)c3c(c(O)c1C2=O)C[C@@](O)(C(C)=O)C[C@H]3O[C@H]1C[C@H](N)[C@H](O)[C@H](C)O1`, the Potency is 0.0273 µM (active). Then `COc1ccc(C[C@@H](C)[C@@H](C)Cc2ccc(OC)c(OC)c2)cc1OC`, with 0.968 µM (active); and `Cc1cnc(Nc2ccc(CN3CCOCC3)cc2)nc1Nc1cccc(S(=O)(=O)NC(C)(C)C)c1`, with 17.2 µM (active); and `O=[N+]([O-])c1cn2c(n1)OC[C@@H](OCc1ccc(OC(F)(F)F)cc1)C2`, with “inactive”. Then `CCCc1nc(C(C)(C)O)c(C(=O)O)n1Cc1ccc(-c2ccccc2-c2nn[nH]n2)cc1`, with “inactive”; and `CC(=O)OC[C@@H]1O[C@@H](n2ccc(=O)[nH]c2=O)[C@H](OC(C)=O)[C@H]1OC(C)=O`, with “inactive”. Take `C=CC(=O)N1CCc2ccc(-n3c(=O)ccc4cnc5ccc(-c6cnn(C)c6)cc5c43)cc21`: the Potency was 6.11 µM (active).

Regarding `C[C@H]1COc2c(N3CCN(C)CC3)c(F)cc3c(=O)c(C(=O)O)cn1c23`, the Potency result was “inactive”. As to `C[C@H](O)[C@@H]1C(=O)N2C(C(=O)O)=C(S[C@@H]3CN[C@H](CNS(N)(=O)=O)C3)[C@@H](C)[C@@H]12`, the Potency entry was “inactive”. As for `CCOC(=O)N1CCN([N+]([O-])=NOc2ccc([N+](=O)[O-])cc2[N+](=O)[O-])CC1`, the Potency was 15.3 µM (active). Then `CCCCCCCN(CC)CCCC(O)c1ccc(NS(C)(=O)=O)cc1` (stereo not given), with “inactive”; and `FC(F)c1nc2ccccc2n1-c1nc(N2CCOCC2)nc(N2CCOCC2)n1`, with 1.09 µM (active); and `C[C@]12CCC(=O)C=C1[C@@H]1CC1[C@H]1[C@H]3[C@@H]4C[C@H]4[C@@]4(CCC(=O)O4)[C@@]3(C)CC[C@H]12` (stereo not given in full), with “inactive”. Then `NC1=N[C@H]2[C@H](CS[C@H]2CCCCC(=O)O)N1`, with “inactive”; and `Cc1ccc(O)c(C(CCN(C(C)C)C(C)C)c2ccccc2)c1` (stereo not given), with “inactive”. In the case of `C#Cc1cccc(Nc2ncnc3cc(OCCOC)c(OCCO)cc23)c1`, the Potency was 6.85 µM (active). As for `Cc1ccccc1C(=O)Nc1ccc(C(=O)N2CCCC(O)c3cc(Cl)ccc32)c(C)c1` (stereo not given), the Potency entry is “inactive”. `OC[C@@H](O)[C@@H](O)[C@H](O)[C@@H](O)CO`: the Potency result was “inactive”.

For `OCCN1C[C@H](O)[C@@H](O)[C@H](O)[C@@H]1CO`, the Potency was 19.3 µM (active). For the compound `CCC(C=C[C@@H]1OC(=O)C=C[C@H]1C)=C[C@H](C)CC=CC(C)=C[C@@H](C)C(=O)[C@@H](C)[C@H](O)[C@@H](C)CC(C)=CC(=O)O`, the Potency was 0.0102 µM (active). As for `O=C1NC(O)CCN1[C@@H]1O[C@H](CO)[C@H](O)[C@H]1O` (stereo not given in full), the Potency entry is “inactive”. Then `COc1cc(C[C@@H](CO)[C@H](CO)Cc2ccc(O)c(OC)c2)ccc1O`, with 3.85 µM (active). Consider `C[N+]1(C)[C@@H]2C[C@@H](OC(=O)C(O)(c3cccs3)c3cccs3)C[C@H]1[C@@H]1O[C@@H]12`, for which the Potency entry was “inactive”. `Cc1ccc(-n2[nH]c(C)c(N=Nc3cccc(-c4cccc(C(=O)O)c4)c3O)c2=O)cc1C`: the Potency is 19.5 µM (active). Consider `Nc1cccc2c1C(=O)N(C1CCC(=O)NC1=O)C2=O` (stereo not given), for which the Potency entry was “inactive”. `CCC(C)CCCCC(=O)N[C@@H](CCN)C(=O)NC(C(=O)N[C@H](CCN)C(=O)N[C@@H]1CCNC(=O)C([C@@H](C)O)NC(=O)[C@@H](CCN)NC(=O)[C@@H](CCN)NC(=O)[C@@H](CC(C)C)NC(=O)[C@H](Cc2ccccc2)NC(=O)[C@H](CCN)NC1=O)[C@@H](C)O` (stereo partly drawn) ({Octanoyl(6-Me)}-[Dab][ξThr(3R)][dDab][dDab][Dab]F[dL][dDab][dDab][ξThr(3R)]; lactam 4-C): the Potency result was “inactive”. For `Cn1cc(C2=C(c3c4n(c5ccccc35)CCC(CN)C4)C(=O)NC2=O)c2ccccc21` (stereo not given), the Potency is 27.3 µM (active). Take `COc1cc(OC)c(NC(=O)Nc2cc(C)on2)cc1Cl`: the Potency entry was “inactive”. Take `COc1cc(C)c(Sc2cnc(NC(=O)c3ccc(CNC(C)C(C)(C)C)cc3)s2)cc1C(=O)N1CCN(C(C)=O)CC1` (stereo not given): the Potency was 7.69 µM (active). As for `COC(=O)[C@@H]1CC2=CC(=O)CC[C@]2(C)[C@@]23O[C@@H]2C[C@@]2(C)[C@H](CC[C@@]24CCC(=O)O4)[C@@H]13`, the Potency entry is “inactive”. For `CN(CC(=O)N(Cc1ccc(C2CCCCC2)cc1)c1ccc(C(=O)O)c(O)c1)S(=O)(=O)c1c(F)c(F)c(F)c(F)c1F`, the Potency is 17.2 µM (active). As to `CC1(C)CC(O)CC(C)(C)N1[O]`, the Potency result is “inactive”.

`CC(C)(C)c1nc2c3cc[nH]c(=O)c3c3cc(F)ccc3c2[nH]1`: the Potency result is “inactive”.

(Values after PubChem BioAssay (NCATS).)
